# Measurements: PubChem BioAssay AID488969 (Vanderbilt High Throughput Screening Facility, 2010)
# Whole data set: some 110,000 compounds, median “z-score” near -0.1, cut for the highest 2% near 2. Only a selection was taken, and the highest values are over-represented in it overall. Activity calls are given as the source filed them.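 Rule for the calls: active = z-score in the third read window above 3 or below -3; inactive = the rest.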
# Target: Metabotropic glutamate receptor 8 (Rattus norvegicus) (UniProt P70579)
# Assay: rat mGluR8 modulators via GIRK flux, primary screen, cell-based, thallium flux, HTS (AID 488969)
# Conditions: HEK293 rat mGluR8, GIRK (G protein-gated inwardly rectifying potassium channel) thallium flux, FluoZin2; at 10 µM; stronger effect = higher value; submaximal glutamate (EC20) added with thallium
# Chain of Metabotropic glutamate receptor 8 (Rattus norvegicus) (P70579 whole entry, looked up): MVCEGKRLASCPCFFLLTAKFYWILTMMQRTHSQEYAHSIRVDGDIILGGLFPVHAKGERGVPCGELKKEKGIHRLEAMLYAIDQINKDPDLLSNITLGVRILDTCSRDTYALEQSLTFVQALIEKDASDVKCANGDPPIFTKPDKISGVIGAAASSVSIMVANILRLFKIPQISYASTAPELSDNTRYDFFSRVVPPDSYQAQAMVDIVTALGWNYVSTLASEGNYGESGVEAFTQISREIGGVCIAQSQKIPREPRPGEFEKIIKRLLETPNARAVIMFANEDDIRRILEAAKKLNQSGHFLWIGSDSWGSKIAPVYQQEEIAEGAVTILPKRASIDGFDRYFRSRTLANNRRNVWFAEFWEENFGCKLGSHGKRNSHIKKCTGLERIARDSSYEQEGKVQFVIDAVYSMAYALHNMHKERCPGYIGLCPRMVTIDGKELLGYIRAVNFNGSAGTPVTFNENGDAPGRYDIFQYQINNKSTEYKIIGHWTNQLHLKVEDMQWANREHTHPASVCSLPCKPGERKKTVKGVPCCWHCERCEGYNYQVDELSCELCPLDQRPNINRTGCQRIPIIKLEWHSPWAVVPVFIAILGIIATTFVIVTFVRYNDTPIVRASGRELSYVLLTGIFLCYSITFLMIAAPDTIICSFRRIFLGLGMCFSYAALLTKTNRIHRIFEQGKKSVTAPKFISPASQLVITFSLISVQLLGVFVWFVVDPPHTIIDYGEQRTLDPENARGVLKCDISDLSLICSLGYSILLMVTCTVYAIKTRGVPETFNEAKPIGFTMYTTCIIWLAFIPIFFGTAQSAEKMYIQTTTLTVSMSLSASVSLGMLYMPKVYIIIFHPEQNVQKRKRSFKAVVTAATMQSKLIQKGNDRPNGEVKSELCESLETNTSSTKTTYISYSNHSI
row,SMILES,z-score
1,O=c1[nH]cnc2c1sc1nc(-c3ccccc3)c3c(c12)CCCC3,0.204
2,COc1ccc(CCNC(=O)C2CCN(S(=O)(=O)c3ccc(OC)c(OC)c3)CC2)cc1,-0.362
3,O=C(NC(=S)Nc1ccc(N2CCCCC2)cc1)c1cccs1,11 (active)
4,CCC(C)N=CC1=C(O)CC(c2ccccc2)CC1=O (stereo not drawn),2.05
5,O=C(CN=C1NC(=O)C(c2ccccc2)(c2ccccc2)N1)NCc1ccc(F)cc1,-0.114
6,Cc1c(NC(=O)C(=O)/C=C(/O)c2ccccc2)c(=O)n(-c2ccccc2)n1C,-0.309
7,Cc1ccccc1-c1noc(-c2ccc(Cl)cc2)n1,-0.0855
8,COc1ccc2c(c1)CC/C(=C\c1ccc(OC)c(Cn3cccn3)c1)C2=O,-0.628
9,Cc1ccc(Cn2c(CN3CC(C)OC(C)C3)nc3c2c(=O)[nH]c(=O)n3C)cc1 (stereo not drawn),0.0226
10,CCCS(=O)(=O)NCc1cn2c(C)csc2n1,2.02
11,O=C(NN=C1C2CC3CC(C2)CC1C3)c1cc(Cl)ccc1O,0.0729
12,CCn1c(=N)n(CC(O)COc2cccc(C)c2)c2ccccc21 (stereo not drawn),0.778
13,Cc1nn(-c2ccccc2)c(Cl)c1/C=N/NC(=O)C1COc2ccccc2O1 (stereo not drawn),-0.169
14,CCOc1ccccc1C(=O)N[C@H](C(=O)Nc1nc2c(s1)CCCC2)C(C)C,0.39
15,CC(C)C(C)(C#N)NC(=O)CSc1nnc(-c2ccncc2)n1Cc1ccccc1 (stereo not drawn),0.023
16,CCOC(=O)c1[nH]c(C)c(C(=O)NC2CCCCC2)c1C,3.27 (active)
17,COc1ccc(/C=C2\NC(=S)N(CC3CCCO3)C2=O)c(OC)c1C (stereo not drawn),2.32
18,CCSc1ncnc2sc3c(c12)CCC3,-0.0891
19,CCCC(=O)NC(=S)Nc1cccc(NC(=O)c2ccc(Cl)cc2Cl)c1,-0.0719
20,Cc1cccc(NC(=S)N/C(=N/S(=O)(=O)c2ccccc2)c2ccccc2)c1,1.97
21,CC(=O)c1cccc(NC(=O)c2ccco2)c1,-0.295
22,c1ccc(-c2nc(CSc3n[nH]c(-c4cccs4)n3)cs2)cc1,0.259
23,Cc1ccc(S(=O)(=O)n2cnc3cc([N+](=O)[O-])ccc32)cc1C,2.81

row,SMILES,z-score
1,Nc1cc(N)nc(SCC(=O)Nc2ccccc2)n1,-0.306
2,O=C(Oc1ccc(-c2nnco2)cc1)N(c1ccccc1)c1ccccc1,0.519
3,Cc1cc(C(=O)N/N=C/c2cccnc2)c(C)o1,0.000639
4,Cc1c(NC(=O)CSc2ccccn2)c(=O)n(-c2ccccc2)n1C,-0.147
5,COc1ccc(-n2c(=S)[nH]c3ccccc32)cc1,1.9
6,Cc1onc(-c2ccccc2Cl)c1C(=O)NC1CCS(=O)(=O)C1 (stereo not drawn),-0.0472
7,COc1ccc(-c2nc(NC(=O)c3ccc(OCC(=O)N4CCOCC4)c(OC)c3)sc2C)cc1,-0.218
8,COc1ccc(-n2nnnc2SCC(=O)N2CCOCC2)cc1,3.28 (active)
9,CCN(CC)S(=O)(=O)c1ccc(/C=C/C(=O)Nc2ccc(F)c(F)c2F)cc1,-0.0872
10,O=C(NNC(=O)c1ccccc1-n1cccc1)c1ccc(Cl)cc1Cl,0.632
11,N=C1/C(=C/c2cccs2)C(=O)N=C2SN=C(SCc3ccccc3)N12,9.53 (active)
12,CCOc1ccccc1NC(=O)CN(C)S(=O)(=O)c1cccc2nsnc12,-0.173
13,CCCN1C(=O)/C(=C/c2ccc(N3CCCC3)c(C)c2)NC1=S,11 (active)
14,CCc1ccc(-c2nn(-c3ccccc3)cc2C2SCC(=O)N2Cc2ccco2)cc1 (stereo not drawn),-0.102
15,COc1cc(/C=N/OCC(=O)NC2CCCCC2)ccc1OCc1ccccc1,-0.752
16,CC(C)COP(=O)(c1ccc(N(C)C)cc1)C(Nc1ccccc1)c1ccccc1 (stereo not drawn),-0.803
17,CCn1cc(/C=N/NS(=O)(=O)c2ccc(C)cc2)c(C)n1,-0.045
18,Cc1ccc(S(=O)(=O)N2CCOCC2)cc1NC(=O)CSc1nnc2cc(C)c3ccccc3n12,-1.43
19,O=C(c1ccccc1)N1CCCc2ccccc21,3.33 (active)
20,O=C(CN1CCN(CC(=O)Nc2ccccn2)CC1)Nc1ccccn1,-0.212
21,C/C(=N/NC(=O)Cc1cccc2ccccc12)c1cccs1,-0.221
22,Cc1cc2cc(C)c3nnc(SCC(=O)N4CCc5ccccc54)n3c2cc1C,-0.31
23,Clc1ccc(Cc2ccc(Cl)nn2)c(Cl)c1,-0.119

row,SMILES,z-score
1,CC(C)=C1SC(N2CCCCC2)=NC1=O,1.93
2,CCN(CC)CCCn1c(C)cc2c(c1=O)C(c1ccc(OC)c(OC)c1OC)C(C#N)=C(N)O2 (stereo not drawn),-0.47
3,COc1ccccc1NC(=S)N/N=C/c1cccc(C)c1,0.651
4,Cn1c(=O)[nH]c(=O)c2c1nc(Br)n2CCCSc1nc2ccccc2o1,-0.621
5,O=C(Nc1ccc2c(c1)OCO2)N1CCN(C(=O)C2CCCO2)CC1 (stereo not drawn),2.05
6,S=c1[nH]nc(-c2ccco2)n1/N=C/c1cccs1,-0.0217
7,COc1cccc(Nc2ccc(C(=O)O)cc2[N+](=O)[O-])c1,0.594
8,CC(/C=N/n1c(-c2ccco2)n[nH]c1=S)=C\c1ccccc1,5.91 (active)
9,Cn1c(N2CCN(C(=O)NC34CC5CC(CC(C5)C3)C4)CC2)nc2ccccc21,-0.317
10,O=c1oc2ccccc2cc1-c1csc(NN=C2CCCCC2)n1,-0.185
11,Cc1ccc(Nc2nc(N)c([N+](=O)[O-])c(NCc3ccco3)n2)cc1,-0.288
12,CCc1nnc(NC(=O)C2CCCN2S(=O)(=O)c2ccc(F)cc2)s1 (stereo not drawn),0.145
13,Cc1ccc(-c2nnc3c4ccccc4c(C)nn23)cc1S(=O)(=O)N1CCN(C)CC1,-0.999
14,c1ccc2nc3c(cc2c1)CCCCCC3,-0.0331
15,CC1(C)N=C(N)NC(Nc2ccc(Br)cc2)=N1,-0.00115
16,CCOc1ccc(CCNC(=O)CN2CCN(Cc3ccccc3F)C2=O)cc1OCC,0.219
17,N=c1nc(-c2ccccc2)ccn1O,2.64
18,Cc1[nH]n(-c2ccc([N+](=O)[O-])cc2)c(=O)c1C=NCCc1c(C)[nH]c2ccccc12,-0.0759
19,COc1cccc2[nH]c3c(N4CCC(C(N)=O)CC4)ncnc3c12,0.0357
20,O=S(=O)(c1ccc(Nc2ccc3c(c2)OCO3)nc1)N1CCOCC1,2.28
21,O=C1c2ccccc2C(=O)N1CCn1c(=O)oc2ccccc21,1.56
22,COc1cccc(C(=O)NCc2cn3ccsc3n2)c1,15.2 (active)
23,CC1(C)CC(=O)c2c(nc3ccccc3c2N)C1,-1.01

row,SMILES,z-score
1,CS(=O)(=O)N(CC(=O)N1CCN(Cc2ccc3c(c2)OCO3)CC1)Cc1ccc(Cl)cc1,0.174
2,COc1ccc(C(=O)c2cn[nH]c2-c2cc(Cl)ccc2O)cc1,-0.207
3,CCOC(=O)c1ccc(Oc2nc(NC)nc(OC)n2)cc1,-0.524
4,O=C(CCC(=O)OCC(=O)c1cccc([N+](=O)[O-])c1)Nc1cccc(Cl)c1Cl,-0.0921
5,CC(C)NC(=O)C12CC3CC(C1)CC(n1cnc(Cl)n1)(C3)C2,-0.0733
6,O=C(NNS(=O)(=O)c1ccccc1)c1ccncc1,-0.151
7,CC(C)CC(=O)NC(=S)Nc1nc(-c2ccccc2)cs1,0.855
8,O=S(=O)(c1ccc(Oc2ccc(Cl)cc2)c(S(=O)(=O)N2CCCCC2)c1)N1CCCCC1,-0.278
9,COc1ccccc1NC(=O)CC1COc2ccccc2O1 (stereo not drawn),0.0423
10,COC(=O)c1cccc(NC(=S)Nc2cccc(Cl)c2Cl)c1,2.5
11,O=C(Nc1ccc(O)c(-c2nc3ccccc3o2)c1)C1(c2ccc(Br)cc2)CCCC1,-0.297
12,CCOC(=O)c1c(NC2=NS(=O)(=O)c3ccccc32)sc2c1CCC(C)C2 (stereo not drawn),0.00913
13,Cc1cc2ncn(C(=O)c3c(-c4c(Cl)cccc4Cl)noc3C)c2cc1C,0.106
14,COc1ccc(/C=N/Nc2cc(C)nc(NS(=O)(=O)c3ccc(C)cc3)n2)cc1,-0.501
15,CCOC(=O)CNC(=O)CSc1nc2ncc(Br)cc2[nH]1,0.941
16,Cc1nc(SCC(=O)N2CC(=O)Nc3ccccc32)c2c(C)c(C)sc2n1,-0.286
17,CCC1(c2ccccc2)NC(=S)N(c2cccc(C)c2C)N1 (stereo not drawn),1.26
18,O=C(CSCCO)Nc1ccccc1,3.04 (active)
19,CCC(C)c1c(O)nc(SCC(=O)N2CCOCC2)[nH]c1=O (stereo not drawn),2.93
20,COc1cc(OC)c(OC)cc1NC(=O)CC1COc2ccccc2O1 (stereo not drawn),-0.0814
21,CSCCC(NC(=O)c1ccccc1)C(=O)NC1CC1 (stereo not drawn),0.177
22,S=C(Nc1ccc(Cl)cc1)N1CCCCC1,-0.262
23,CCOC(=O)N1CCC(NC(=O)C2CCN(c3ccc(N4CCOCC4)nn3)CC2)CC1,-0.202

row,SMILES,z-score
1,CC1=C(C(=O)OC(C)C)C(c2cccs2)C(C(=O)OC(C)C)=C(C)N1,-0.281
2,CCNC(=S)N/N=C/c1ccco1,0.768
3,CCCCNc1ccc2nsnc2c1[N+](=O)[O-],-0.137
4,CC1CCc2nn(CC(=O)NC3CCCC3)cc2C1 (stereo not drawn),-0.653
5,Cc1ccsc1/C=C(\C#N)C(=O)NCc1ccco1,-0.0871
6,C/C(=N\O)C(C)NC(=O)c1ccccc1 (stereo not drawn),3.54 (active)
7,S=c1[nH]nc(-c2ccco2)n1/N=C/c1ccc(Cl)cc1Cl,6.87 (active)
8,Cc1cccc(NC(=O)c2ccccc2Br)n1,0.0402
9,CS(=O)(=O)N1CCC(C(=O)NCc2ccco2)CC1,0.432
10,CNc1ccc(Br)cc(C(=O)/C=C/c2cccc(OC)c2)c1=O,-0.351
11,O=C(CSc1ccc(-c2ccco2)nn1)c1ccccc1,7.29 (active)
12,COc1ccc(OC)c(NC(=O)C(=O)NNC(=O)c2cccs2)c1,1.69
13,O=C(O)CCCCCNc1nc(=S)[nH]c2ccccc12,0.209
14,COC(=O)Cn1c(=NC(=O)c2ccc(OC)c(OC)c2)sc2cc(OC)ccc21,-0.167
15,CCOC(=O)c1ccc(NC(=O)CN2C(=O)C(C)SC(C)C2=O)cc1 (stereo not drawn),-0.088
16,CCCCn1c(SCC(=O)N2CCOCC2)nnc1-c1ccoc1C,1.9
17,O=C(Nc1nc2ccccc2s1)c1ccc(Cl)s1,1.22
18,Fc1cccc2sc(Nc3nc4cc5c(cc4s3)OCO5)nc12,5.54 (active)
19,Cc1ccnc(NC(=O)c2cccs2)c1,-0.306
20,Cc1ccc2c(c1)c1c(n2CC(O)CN2C(=O)CNC2=O)C(=O)CCC1 (stereo not drawn),0.0317
21,COCC(=O)Nc1cc([N+](=O)[O-])ccc1C,-0.258
